# High-throughput results: PubChem BioAssay, SRMLSC
# Only some compounds are listed: those with a hit (about 6.8% of all), similar ones and a draw of the others.
# Abs 340nm – compound light absorbance at 340 nm, profiling panel, artefact control, biochemical, MLSMR library, data from PS, PMK, MK assays; compound absorbance at 340 nm, fold over control; fold change at 10 µM; 65,000 tested, under 10 active; AID 708, 2007;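 active = at 10 µM dose, initial 340 nm absorbance at least 2 fold that of control wells; inactive = change under 2 fold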;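 also: initial absorbance extrapolated from kinetic A340 decline of NADH oxidation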
# Autofluor 339 – intrinsic fluorescence of library compounds, ex339/em460 – biochemical, MLSMR library, data from DPM-DC assay, artefact control, profiling panel. 65,000 tested, 5.5% active. compound autofluorescence, ex339/em460 nm, NADH buffer; active compounds read high; 1 = no-compound wells, NADH background. fluorescence fold increase at 10 µM;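 active = at 10 µM, mean starting fluorescence two-fold or more over control wells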;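 also: signal is the first read of a kinetic run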
# NADH enzymes – inhibitors of PK/LDH coupling enzymes, profiling panel, artefact control, biochemical, MLSMR library; coupled PK/LDH NADH assays, four targets; 65,000 tested, 0.02% active; IC50, µM (titrated, usually from 10 µM), without a hit: top-dose inhibition;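 active = single-dose screening hits from any of four coupled enzyme assays that gave an IC50 when retested across doses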;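 also: the DPM-DC format reads NADH fluorescence rather than 340 nm absorbance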
# DPM-DC inhibit – S. pneumoniae DPM-DC inhibitors, primary screen, biochemical, PK/LDH-coupled NADH fluorescence | diphosphomevalonate decarboxylase (Streptococcus pneumoniae D39) | purified DPM-DC | calls only at 10 µM | 65,000 tested, 0.49% active;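 active = the 320 compounds with the highest percent inhibition in the single-dose primary screen, excluding strongly autofluorescent ones, cut at about 32% in these data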;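 also: kinetic rate of NADH fluorescence loss reporting ADP formed by the decarboxylase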
# Spn MK inh – S. pneumoniae MK inhibitors, primary screen, biochemical, PK/LDH-coupled NADH absorbance; mevalonate kinase [Streptococcus pneumoniae D39]; purified MK, PK/LDH-coupled NADH absorbance 340 nm; inhibition, % at 10 µM; 65,000 tested, 0.48% active;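 active = ranked among the strongest by inhibition in the single 10 µM screen, a fixed top-ranked set picked for dose follow-up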
# Spn PMK inh – S. pneumoniae PMK inhibitors, primary screen, biochemical, mevalonate pathway, pilot trial included; phosphomevalonate kinase (Streptococcus pneumoniae D39); inhibition, % at 10 µM; purified PMK, PK/LDH-coupled NADH absorbance 340 nm; 65,000 tested, 0.49% active;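 active = top-ranked compounds by inhibition in the single 10 µM screen, taking a fixed number of the strongest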;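 also: 0% = full reaction with DMSO carrier and 100% = background rate without enzyme reaction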
# Numbers without * were called inactive; i = inactive; . = no result shown; + = active, no number.
SMILES,Abs 340nm,Autofluor 339,NADH enzymes,DPM-DC inhibit,Spn MK inh,Spn PMK inh
CC(C)Cc1[nH]c(=O)c(C#N)c2c1CCCC2,1.1,1.4,2%,i,0,6
O=C(COc1ccc2oc(-c3ccccc3)cc(=O)c2c1)NCc1ccco1,1.1,3.9*,8%,.,5,10
COc1ccc2nc3oc(C(=O)NC4CCN(Cc5ccccc5)CC4)cc3cc2c1,1,3.4*,15%,.,3,10
Cc1sc2nc3ccc(N4CCCC4)nn3c(=O)c2c1C,1.1,2.1*,5%,.,7,3
O=C(CSc1ccc2nnc(-c3ccccc3)n2n1)N1CCCCC1,1,2.2*,8%,i,6,10
O=C(C1CCCN(S(=O)(=O)c2cccc3cccnc23)C1)N1CCN(c2ccc(F)cc2)CC1 (configuration not stated),1,1,2%,i,3,0
COc1cc2cc(C(=O)Nc3ccccc3)c(N)nc2cc1OC,1.1,2.3*,5%,.,10,0
COc1cc(-c2nnc(SCC(=O)c3ccccc3)o2)cc(OC)c1OC,1,1.1,5%,i,0,14
O=C(c1ccco1)N1CCN(C(=O)c2cc(-c3ccncc3)nc3ccc(Br)cc23)CC1,1.1,1.1,4%,i,4,5
O=C(Nc1cccc2nsnc12)c1ccc(F)cc1,1,1.4,9%,i,8,14
O=c1c2c(nc3c(-c4cccc5ccccc45)c[nH]n13)CCC2,1.1,3.6*,8%,.,13,2
COc1cc(C2c3c(n[nH]c3C)C(=O)N2c2ccc(C)cc2)ccc1O (configuration not stated),0.98,1,9%,i,10*,0
CC1(C)CCCN(C(=O)c2coc(=O)c(Br)c2)C1,1.1,3.7*,6%,.,5,6
Cc1c(NC(=O)C(C)N2CC(C)OC(C)C2)c(=O)n(-c2ccccc2)n1C (configuration not stated),0.99,1.1,5%,i,3,13
Cc1cc(C)nc(N2CCC(C(=O)Nc3cccc(C(F)(F)F)c3)CC2)n1,0.98,1.2,8%,i,5,17
COC(=O)c1c(C#N)c(N)nc2c1CCC2,1,3*,3%,.,11,3
O=C(c1cc2nc(-c3ccco3)cc(C(F)(F)F)n2n1)N1CCN(c2ccccc2)CC1,1.1,1.2,2%,i,3,1
CCn1nc(-c2ccccc2)c2nc3ccccc3nc21,1.1,2.4*,12%,i,5,13
COc1cccc(C2CC(c3ccccc3OC)n3nc(N)nc3N2)c1 (configuration not stated),1,1.1,6%,i,6,11
Cc1cc2nc3c(c(=O)n2[nH]1)CCCC3,1,1.2,6%,i,6,7
CCCCOc1ccc(Cl)cc1CSc1nnc(C)n1N,1,1.1,6%,i,9,2
Cn1c(NCc2c[nH]c3ccccc23)nc2ccccc21,0.98,1.1,4%,i,2,11
O=C1C(Cl)=C(NCC2CCCO2)C(=O)N1CCc1ccccc1 (configuration not stated),1,1.1,3%,i,5,2
COc1ccc(C(=O)N(Cc2ccco2)C(C(=O)NC2CCCC2)c2ccc(O)cc2)cc1OC (configuration not stated),1,1,1%,i,8,3
Cc1ccc(Cn2ccc(NC(=O)c3c(-c4ccccc4Cl)noc3C)n2)cc1,1.1,1.1,1%,i,2,0
SMILES,Abs 340nm,Autofluor 339,NADH enzymes,DPM-DC inhibit,Spn MK inh,Spn PMK inh
O=c1c2cc(Cl)ccc2oc2nc3n(c(=O)c12)CCCS3,1.1,2.6*,11%,i,7,7
CCOC(=O)c1[nH]c2cc3c(cc2c1NC(=O)CN1CCCCC1C)OCO3 (configuration not stated),1.1,2.3*,6%,.,6,6
COc1ccccc1N(CC(=O)Nc1cc(C)on1)S(=O)(=O)c1cccs1,1,1.1,3%,i,3,7
N#Cc1c(N)n(CCOC(=O)c2cccc(Br)c2)c2nc3ccccc3nc12,1,2.4*,3%,.,1,0
CCN(CC)C(=O)C1CCCN(Cc2ccc(N(C)C)cc2)C1 (configuration not stated),1,1,6%,i,50*,0
CCOC(=O)c1cc2c(=O)n3cccc(C)c3nc2n(Cc2ccccc2Cl)c1=N,1,1.9,7%,i,7,9
CCOC(=O)CCc1nc2ccccc2[nH]c1=O,1.1,2.2*,11%,i,5,12
CC1CCN(CCCn2c(=S)[nH]c3ccc(N4CCOCC4)cc3c2=O)CC1,1.1,3.2*,13%,i,0,14
O=C(Nc1ccc2oc(-c3ccccc3Cl)nc2c1)c1ncn[nH]1,1.1,2.1*,6%,.,12,0
CN(C)c1ccc(CNCCC2(O)CCOC(C)(C)C2)cc1 (configuration not stated),1,1.1,11%,i,41*,61*
CCOC(=O)N1CCC(n2c(SCC(=O)Nc3nccs3)nc3ccsc3c2=O)CC1,1,1.1,4%,i,2,11
COc1ccccc1C(=O)Nc1c2c(nn1-c1cccc(C)c1C)CS(=O)C2 (configuration not stated),0.98,1.1,8%,i,13,11
CC(C)(CSc1nncn1N)NS(=O)(=O)c1ccc(Cl)cc1,1,1.1,2%,i,5,6
Cc1cc(C)c2cc(C#N)c(N3CCCC3)nc2c1,1,2.2*,8%,i,10,5
CCOC(=O)CC(=O)CSc1nnc2c(n1)[nH]c1ccccc12,1.2,1,11%,i,0,34*
N#Cc1nc(Cc2cccc3ccccc23)oc1NCCN1CCCCC1,1,1.1,6%,i,8,11
Cc1ccc(-c2nn3c(C)nnc3s2)cc1NCc1c(F)cccc1Cl,1.1,2.3*,14%,i,6,6
CC(C)OC(=O)c1c(NC(=O)c2cccs2)sc2c1CCCC2,1.1,2.2*,0%,.,0,0
COCCn1c(=N)c(C(=O)NCCc2ccccc2)cc2c(=O)n3cccc(C)c3nc21,1.1,2.5*,1%,.,2,0
COc1ccc2cc(C#N)c(SCC(=O)N3CCCC3)nc2c1,1,1.8,6%,i,0,1
CCOc1ccc(-c2nc(C#N)c(NCC(C)C)o2)cc1,1,2.4*,5%,.,0,9
CCOC(=O)CC1C(=O)NC2CCCCC2N1C(=O)Nc1ccc(Cl)cc1 (configuration not stated),1.1,1.1,9%,i,7,10
